High-throughput results (PubChem)
AID923 = qHTS Assay for Allosteric/Competitive Inhibitors of Caspase-1: Spectroscopic Profiling in AFC Spectral Region. hit rate 1.1% among 75,000. compound fluorescence, AFC spectral region (405/520 nm). Potency, µM (doses to about 57.5 µM), without a hit: top-dose fluorescence increase, actives largely listed as activators; note: potency is the fitted concentration of half-maximal effect; 0% is about no effect
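Compound autofluorescence profiled at 405 nm ex/520 nm em during kinetic caspase 1 run (50 nM enzyme, 5 uM Ac-WEHD-AFC, HEPES pH 7.5, 10 mM DTT). Titration up to 57 uM; baseline from regression intercept, normalized to AFC standard curve.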
4MU fluor = qHTS Assay for Spectroscopic Profiling in 4-MU Spectral Region | compound autofluorescence, 340/450 nm, 4-MU equivalents; active compounds read high | max dye-equivalent concentration, M | hit rate 11% among 59,000 | AID 589, 2007; in the data active = max dye-equivalent concentration above about 10 nM; inconclusive = mostly about 1.1 nM to 9.6 nM
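Compounds in 100 mM Tris, pH 8.0, incubated 15 min at room temperature, then fluorescence read at 340 nm excitation/450 nm emission. Signal converted to 4-MU dye-equivalent concentration using an on-plate six-point 4-MU standard curve.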
HADH2 inh = qHTS Assay for Inhibitors of HADH2 (Hydroxyacyl-Coenzyme A Dehydrogenase, Type II) | recombinant HADH2, NADH fluorescence, beta-hydroxybutyryl-CoA | Potency, µM (series often up to 57.1 µM), inactives show at the highest dose activity change, negative = inhibition, actives largely listed as inhibitors | hit rate 3.4% among 73,000 | AID 886, 2007; note: potency is the fitted concentration of half-maximal effect; % is set by controls: 0 for no effect and ±100 for the full control effect; nearly all actives have a fitted effect of over 60% in size
Target sequence (Q99714 whole entry, looked up, one chain of several): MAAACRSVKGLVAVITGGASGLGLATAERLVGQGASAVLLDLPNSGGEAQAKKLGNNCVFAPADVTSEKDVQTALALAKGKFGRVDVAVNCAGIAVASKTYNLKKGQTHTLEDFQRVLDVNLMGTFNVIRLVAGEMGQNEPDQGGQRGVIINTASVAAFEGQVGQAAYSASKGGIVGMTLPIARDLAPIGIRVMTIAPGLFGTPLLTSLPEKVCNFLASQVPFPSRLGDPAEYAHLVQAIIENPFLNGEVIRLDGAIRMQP
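His-tagged recombinant enzyme from E. coli, 20 nM, preincubated 15 min RT with compound; reaction started with 1 mM NAD+ and 90 uM beta-hydroxybutyryl-CoA in 100 mM Tris-HCl pH 9.0. NADH fluorescence (ex 360/em 450) read over 4 min; last-minus-first difference.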
CRE-bla Fsk = Cell signaling CRE-BLA (Fsk stim). Potency, µM (doses to about 38.2 µM), without a hit: at the highest dose activity change, negative = inhibition, usual class: activators. CHO CRE-bla reporter (cAMP response element driving beta-lactamase), forskolin EC10, beta-lactamase ratio. hit rate 2.5% among 71,000; active = well fitted activation curve with a large enough effect in the signal ratio, with a control signal flat, not every such curve was filed as active; inconclusive = small, poorly fitted or top-dose-only effect, or effect the other way, or a change in a side signal; the % refers to the signal ratio; note: potency is the fitted concentration of half-maximal effect; % of control where 0% means no effect
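Using CellSensor CRE-bla CHO cells in Opti-MEM with 0.5% dialyzed FBS, compounds were titrated with EC10 NKH 477 for 3 h at 37 °C. CCF4 ratio (460/530 nm) gave %Activity; AC50 derived.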
HSD17B inhib = qHTS Assay for Inhibitors of HSD17B4, hydroxysteroid (17-beta) dehydrogenase 4 | 3-hydroxyacyl-CoA dehydrogenase type-2 (Homo sapiens), Q99714 | recombinant HSD17B10, NADH fluorescence kinetic | Potency, µM (doses to about 57.1 µM), for the others: at the highest dose activity change, negative = inhibition, hits mostly inhibitors | hit rate 7.6% among 75,000;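 note: the protocol describes HADH2 (HSD17B10) and not the HSD17B4 of the title; potency is the fitted concentration of half-maximal effect; % is set by controls: 0 for no effect and ±100 for the full control effect; nearly all actives have a fitted effect of over 70% in size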
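20 nM HADH2, pH 9.0 Tris/Tween; cpd preinc 15 min RT; start w/ 1 mM NAD+ + 90 uM b-hydroxybutyryl-CoA; kinetic fluor ex360/em450 q30s x 4 min; delta last-first.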
A350 autofl = qHTS Assay for Spectroscopic Profiling in A350 Spectral Region; Compound autofluorescence, 340/450 nm, Alexa 350 dye-equivalents; active compounds read high; hit rate 11% among 59,000; max dye-equivalent concentration, M; AID 590, 2007; in the data active = max dye-equivalent concentration above about 10 nM; inconclusive = mostly about 1.1 nM to 9.6 nM
* hit, by the source's call; i = inactive; ? = inconclusive; nt = not tested or not shown; [ ] = remark or other dose. Only some compounds are listed: those with a hit (about 14% of all), similar ones and a draw of the others. Unless noted, calls come from the whole dose curve; as a rule, active = well fitted curve in the direction sought with a large enough effect; inconclusive = small, poorly fitted or top-dose-only effect, or another doubt; inactive = no such curve, though single readings can be large; an effect the other way counts as inactive or inconclusive.

SMILES | AID923 | 4MU fluor | HADH2 inh | CRE-bla Fsk | HSD17B inhib | A350 autofl
Cc1ocnc1C(=O)Nc1ccc(Cl)cc1 | 2% | 1.9e-08M* | 5% | -19% | -23% | 2e-08M*
O=C1CCCC=C1[C@@H](O)CCOCc1ccccc1 | -2%[11.5 µM] | nt | -9%[11.4 µM] | nt | 5%[11.4 µM] | nt
O=C(COC(=O)c1ccco1)Nc1ccc2c(c1)OCCO2 | -2% | i | 1% | 4% | 13% | i
Cc1ccc(S(=O)(=O)Nc2cc(C)nn2-c2ccccc2)cc1 | -1% | i | 4% | -11% | 6% | i
CCOC(=O)CSc1nnc(-c2cccs2)n1-c1ccccc1 | 0% | ? | -8% | 5% | 50% | ?
CC(C)Cc1nc2oc3c(N4CCN(C)CC4)ncnc3c2c2c1CCCC2 | 3% | i | 8% | 13% | -4% | i
COc1ccccc1Nc1ncnc2c1cnn2-c1cccc(C)c1 | nt | 1.4e-08M* | nt | nt | nt | 1.5e-08M*
CC(C)(C)NC(=O)C(c1ccco1)N(Cc1ccc(F)cc1)C(=O)c1snc(C(N)=O)c1N (configuration not stated) | 1% | 1.5e-07M* | -13% | -7% | 25µM* | 2.2e-07M*
CCOc1ccc(-c2cc(C(=O)N3CCN(C)CC3)c3ccccc3n2)cc1 | 0% | 3.9e-07M* | 29% | 8% | 13µM* | 5.1e-07M*
Nc1nc2c(c3c1c(=O)oc1ccccc13)CCCCC2 | 12% | nt | 33%[11.4 µM] | ? | 20µM* | nt
N#Cc1nc(-c2ccccc2Cl)oc1N1CCCCC1 | nt | 2.4e-08M* | nt | nt | nt | 2.8e-08M*
O=C(O)c1c(Cl)cccc1Cl | 1% | nt | -3% | -12% | 2% | nt
COc1ccc(-c2c(O)c3c(OC)c4c(cc3oc2=O)OC(C)(C)C=C4)cc1 | -7% | nt | nt | nt | ? | nt
Cn1c(=O)c2[nH]c(-c3ccc(S(=O)(=O)O)cc3)nc2n(C)c1=O | -2% | 4.6e-07M* | 1µM* | 0% | 16µM* | 4.6e-07M*
FC(F)(F)c1cc(-c2ccco2)nc(NCc2cccnc2)n1 | 2% | 9.4e-08M* | 9% | 18% | 25µM* | 8.9e-08M*
Nc1ncnc2c1ncn2[C@@H]1CCCO1 | -3% | i | ? | -2% | -4% | i
N#Cc1nc(Cc2ccccc2)oc1NCCN1CCOCC1 | 2% | i | 0% | 19% | 4% | i
COc1ccc(Nc2cc(C)nc3nc(C)nn23)c(OC)c1 | 4% | nt | 2% | ? | 6% | nt
O=C(c1ccccc1)N(Cc1ccc(F)cc1)C1CCS(=O)(=O)C1 (configuration not stated) | 1% | 2e-08M* | 15% | -6% | -6% | 3.7e-08M*
CC(C)(C)NC(=O)COC(=O)c1snc(C(=O)NC2CCCCC2)c1N | 3% | 3.9e-07M* | -13% | 0% | 25µM* | 3.2e-07M*
CCCCCCNC(=O)c1c(O)c2ccccc2[nH]c1=O | 0% | i | 8% | 13% | -1% | i
O=C(c1ccc(F)cc1)N(Cc1ccccc1)C1CCS(=O)(=O)C1 (configuration not stated) | 1% | i | ? | 10% | 16% | i
CCn1c(=O)c2[nH]c(-c3ccccc3)nc2n(CC)c1=O | -3% | i | ? | ? | ? | i
CCOC(=O)Cc1nnc(NC(=O)C(CC)Sc2nnc3c4ccccc4n(C)c3n2)s1 (configuration not stated) | 2% | i | 7% | 13µM* | -11% | i
CO[C@H]1COC(=O)[C@H]2CCCN2C(=O)C/C=C\[C@@H](C)[C@H](OC)COC(=O)C/C=C\[C@@H]1C | 0%[11.5 µM] | nt | -4%[11.4 µM] | nt | 2%[11.4 µM] | nt
SMILES | AID923 | 4MU fluor | HADH2 inh | CRE-bla Fsk | HSD17B inhib | A350 autofl
Cc1cc(Nc2nc3ccccc3[nH]c2=O)n(-c2ccccc2)n1 | 0% | 3.4e-08M* | -10% | ? | ? | 4.3e-08M*
O=C(O)C1CCN(C(=O)COc2ccc3c4c(c(=O)oc3c2)CCC4)CC1 | 9% | 2.1e-07M* | 32µM* | 0% | 32µM* | 2.7e-07M*
Clc1ccc(-n2ncc3c(NCCN4CCOCC4)ncnc32)cc1 | -1% | i | -7% | ? | 20µM* | ?
Cc1cc(C)cc(NC(=O)C2CCN(S(=O)(=O)c3c(C)n[nH]c3C)CC2)c1 | -2% | ? | 1% | -5% | 3% | 1.2e-08M*
CC1(C)CC(=O)c2c(nc3ccccc3c2N)C1 | -2% | 5.4e-07M* | 25µM* | 29% | 25µM* | 5.9e-07M*
CCOC(=O)c1ncn2c1C(=O)OC2(C)C | -5% | i | 3% | ? | 11% | i
CN(C)CCCc1cc(C(=O)Nc2ccc(-c3ccncc3)cc2)ccc1O | -3% | nt | -2% | ? | -15% | nt
COc1cc(C(=O)OCc2cc3ccccc3[nH]c2=O)cc(OC)c1OC | -2% | i | 10% | 3.2µM* | -3% | i
CCOC(=O)c1c(NC(=O)CC)sc(C(C)=O)c1C | 1% | i | ? | 13µM* | -1% | i
Cn1cnnc1Sc1nc2ccccc2nc1NS(=O)(=O)c1ccccc1 | 0% | 8.8e-08M* | -7% | ? | ? | 1.2e-07M*
Clc1ccc(-c2nnc(-c3cccc4ccccc34)o2)cc1Cl | 4%[11.5 µM] | ? | -8%[11.4 µM] | 5%[7.6 µM] | 3.2µM* | ?
O=c1c2ccccc2nc(SCc2cn3ccsc3n2)n1-c1ccccc1 | -2% | i | 4% | 1.3µM* | 3% | i
O=C(c1cc(-c2ccccc2)nc2ccccc12)N1CCOCC1 | 4% | nt | 1% | 5% | -3% | nt
Cc1cn(CC[C@H](N)C(=O)O)c(=O)[nH]c1=O | 1%[11.5 µM] | i | 5%[11.4 µM] | 9%[7.6 µM] | 5%[11.4 µM] | i
O=S(=O)(c1cccc2c(I)cccc12)N1CCCNCC1 | -1% | i | 6% | -9% | -2% | i
c1cc(NNc2cccc(-c3nn[nH]n3)c2)cc(-c2nn[nH]n2)c1 | 4%[11.5 µM] | i | -9%[11.4 µM] | 14%[7.6 µM] | -4%[11.4 µM] | i
